# Test results from PubChem BioAssay.
# Calls of active or inactive are those of the source.
# How the values were obtained:
# [1] = binders of probe aFSTL3 on microarray, primary screen, stem cell growth factor project, biochemical, small-molecule microarray, fluorescence 635/667 (AID 1064); settings: higher = more signal;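 note: measures binding of the biotinylated anti-FSTL3 antibody to printed compounds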
# [2] = binders from COS7 lysate, DM2A8 probe, primary screen, torsin A project, cell lysate, small-molecule microarray, fluorescence 635/667 (AID 1065); settings: higher = more signal, COS7 lysate expressing mutant human TOR1A
# [3] = binders of probe aFGF2 on microarray, primary screen, stem cell growth factor project, biochemical, small-molecule microarray, fluorescence 635/667 (AID 1067); settings: higher = more signal;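 note: measures binding of biotinylated aFGF2 protein to printed compounds on slides; z-score merges feature fluorescence and signal-to-noise across triplicate slides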
# [4] = binders of probe aFGF10 on microarray, primary screen, stem cell growth factor project, biochemical, small-molecule microarray, fluorescence 635/667 (AID 1071); settings: higher = more signal;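 note: score merges 667 nm spot intensity and signal to noise from triplicate slides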
# [5] = molecular target: Neurogenic locus notch homolog protein 2 (Homo sapiens) (UniProt Q04721); assay: Notch2 binders on small-molecule microarrays, primary screen, biochemical, small-molecule microarray, 635 nm fluorescence, stem cell growth factors (AID 1073); settings: Notch2 binding, higher = more signal
# [6] = molecular target: Pro-neuregulin-1, membrane-bound isoform (Homo sapiens) (UniProt Q02297); assay: NRG1 binders on small-molecule microarrays, primary screen, psychiatric disease protein project, biochemical, small-molecule microarray, fluorescence 635/667 (AID 1075); settings: NRG1 binding, 635 nm fluorescence, higher = more signal;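 note: score combines 667 nm spot fluorescence with signal to noise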
# [7] = test system: Neuregulin-1 EGF-like domain; assay: binders of neuregulin-1 EGF-like domain, primary screen, biochemical, small-molecule microarray, 635 nm fluorescence (AID 1081); settings: small-molecule microarray binding, higher = more signal;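 note: binding of the protein to compounds printed on small-molecule microarray slides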
# [8] = FRG1 promoter luciferase signal modulators, primary screen, FRG1 inhibition for FSHD, cell-based, C2C12 myotubes, firefly/Renilla luciferase, luminescence (AID 1084); settings: higher = more signal, called active from +8 up or from −8 down
# [9] = binders of probe aFST on microarray, primary screen, stem cell growth factor project, biochemical, small-molecule microarray, fluorescence 635/667 (AID 1086); settings: higher = more signal;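 note: score merges 667 nm fluorescence with signal-to-noise of each printed compound spot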
# [10] = binders of probe aHhip on microarray, primary screen, stem cell growth factor project, biochemical, small-molecule microarray, fluorescence 635/667 (AID 1087); settings: higher = more signal;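 note: score merges spot fluorescence at 667nm with spot signal to noise ratio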
# [11] = test system: PRMT1 (protein arginine N-methyltransferase 1); assay: PRMT1 binders on small-molecule microarrays, primary screen, biochemical, small-molecule microarray, 635 nm fluorescence (AID 1088); settings: small-molecule microarray binding, higher = more signal;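 note: binding of Prmt1 protein to compounds spotted on small-molecule microarray slides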
# [12] = yeast growth modulation, basal conditions, primary screen, YJM789 clinical isolate, OD600, 24 h (AID 1089);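 note: growth of clinical yeast isolate S. cerevisiae YJM 789 seeded 1000 cells per well; test concentration not given here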; settings: S. cerevisiae YJM789 growth, higher = more signal, called active from +8 up or from −8 down
# [13] = fission yeast growth modulation, primary screen, strain 972, OD600, 24 h, no modulator (AID 1090);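 note: basal condition with compound alone and no growth modifier present; test concentration not given here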; settings: S. pombe 972 growth, higher = more signal, called active from +8 up or from −8 down
# [14] = S. cerevisiae growth modulation with rapamycin, primary screen, strain BY4716, OD600, 96 h (AID 1091); settings: higher = more signal, called active from +8 up or from −8 down; note: test concentration not given here
# [15] = molecular target: Torsin-1A-interacting protein 2 (Homo sapiens) (UniProt Q8NFQ8); assay: LULL1 binders on small-molecule microarray, primary screen, cell lysate, human LULL1 lysate, 635/667 nm fluorescence (AID 1092); settings: hLULL1 lysate binding, 635 nm fluorescence, higher = more signal;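 note: probe is lysate of COS7 cells overexpressing human LULL1; score merges per-feature 667 nm fluorescence with signal-to-noise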
# [16] = E. coli growth modulation, two-sided OD650, primary screen, E. coli filamentation project, strain DRC41, 24 h (AID 1093); settings: OD650, 24 h, higher = more signal, called active from +8 up or from −8 down;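 note: MC1000 strain lacking acrAB efflux and sulA so SOS filamentation is blocked; test concentration not given here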
# [17] = small-molecule microarray binders of probe aLefty2, primary screen, biochemical, biotinylated probe, 635/667 nm fluorescence (AID 1094); settings: higher = more signal;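 note: score merges spot fluorescence near 667 nm with spot signal-to-noise ratio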
# [18] = test system: Noggin (protein binding on small-molecule microarray); assay: Noggin binders on small-molecule microarray, primary screen, biochemical, 635/667 nm fluorescence (AID 1095); settings: 635 nm fluorescence, higher = more signal;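 note: score merges 667 nm feature fluorescence with signal to noise over triplicate slides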
# [19] = molecular target: Neurogenic locus notch homolog protein 3 (Homo sapiens) (UniProt Q9UM47); assay: NOTCH3 binders on small-molecule microarray, primary screen, biochemical, 635/667 nm fluorescence (AID 1096); settings: NOTCH3 binding, 635 nm fluorescence, higher = more signal
# [20] = small-molecule microarray binders of probe aEGFR, primary screen, biochemical, biotinylated probe, 635/667 nm fluorescence (AID 1097); settings: higher = more signal;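 note: probe is a biotinylated anti-EGFR antibody binding compounds printed on slides; score combines fluorescence near 667 nm and signal to noise of each spot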
# Sequence of Neurogenic locus notch homolog protein 3 (Homo sapiens) (Q9UM47 whole entry, looked up): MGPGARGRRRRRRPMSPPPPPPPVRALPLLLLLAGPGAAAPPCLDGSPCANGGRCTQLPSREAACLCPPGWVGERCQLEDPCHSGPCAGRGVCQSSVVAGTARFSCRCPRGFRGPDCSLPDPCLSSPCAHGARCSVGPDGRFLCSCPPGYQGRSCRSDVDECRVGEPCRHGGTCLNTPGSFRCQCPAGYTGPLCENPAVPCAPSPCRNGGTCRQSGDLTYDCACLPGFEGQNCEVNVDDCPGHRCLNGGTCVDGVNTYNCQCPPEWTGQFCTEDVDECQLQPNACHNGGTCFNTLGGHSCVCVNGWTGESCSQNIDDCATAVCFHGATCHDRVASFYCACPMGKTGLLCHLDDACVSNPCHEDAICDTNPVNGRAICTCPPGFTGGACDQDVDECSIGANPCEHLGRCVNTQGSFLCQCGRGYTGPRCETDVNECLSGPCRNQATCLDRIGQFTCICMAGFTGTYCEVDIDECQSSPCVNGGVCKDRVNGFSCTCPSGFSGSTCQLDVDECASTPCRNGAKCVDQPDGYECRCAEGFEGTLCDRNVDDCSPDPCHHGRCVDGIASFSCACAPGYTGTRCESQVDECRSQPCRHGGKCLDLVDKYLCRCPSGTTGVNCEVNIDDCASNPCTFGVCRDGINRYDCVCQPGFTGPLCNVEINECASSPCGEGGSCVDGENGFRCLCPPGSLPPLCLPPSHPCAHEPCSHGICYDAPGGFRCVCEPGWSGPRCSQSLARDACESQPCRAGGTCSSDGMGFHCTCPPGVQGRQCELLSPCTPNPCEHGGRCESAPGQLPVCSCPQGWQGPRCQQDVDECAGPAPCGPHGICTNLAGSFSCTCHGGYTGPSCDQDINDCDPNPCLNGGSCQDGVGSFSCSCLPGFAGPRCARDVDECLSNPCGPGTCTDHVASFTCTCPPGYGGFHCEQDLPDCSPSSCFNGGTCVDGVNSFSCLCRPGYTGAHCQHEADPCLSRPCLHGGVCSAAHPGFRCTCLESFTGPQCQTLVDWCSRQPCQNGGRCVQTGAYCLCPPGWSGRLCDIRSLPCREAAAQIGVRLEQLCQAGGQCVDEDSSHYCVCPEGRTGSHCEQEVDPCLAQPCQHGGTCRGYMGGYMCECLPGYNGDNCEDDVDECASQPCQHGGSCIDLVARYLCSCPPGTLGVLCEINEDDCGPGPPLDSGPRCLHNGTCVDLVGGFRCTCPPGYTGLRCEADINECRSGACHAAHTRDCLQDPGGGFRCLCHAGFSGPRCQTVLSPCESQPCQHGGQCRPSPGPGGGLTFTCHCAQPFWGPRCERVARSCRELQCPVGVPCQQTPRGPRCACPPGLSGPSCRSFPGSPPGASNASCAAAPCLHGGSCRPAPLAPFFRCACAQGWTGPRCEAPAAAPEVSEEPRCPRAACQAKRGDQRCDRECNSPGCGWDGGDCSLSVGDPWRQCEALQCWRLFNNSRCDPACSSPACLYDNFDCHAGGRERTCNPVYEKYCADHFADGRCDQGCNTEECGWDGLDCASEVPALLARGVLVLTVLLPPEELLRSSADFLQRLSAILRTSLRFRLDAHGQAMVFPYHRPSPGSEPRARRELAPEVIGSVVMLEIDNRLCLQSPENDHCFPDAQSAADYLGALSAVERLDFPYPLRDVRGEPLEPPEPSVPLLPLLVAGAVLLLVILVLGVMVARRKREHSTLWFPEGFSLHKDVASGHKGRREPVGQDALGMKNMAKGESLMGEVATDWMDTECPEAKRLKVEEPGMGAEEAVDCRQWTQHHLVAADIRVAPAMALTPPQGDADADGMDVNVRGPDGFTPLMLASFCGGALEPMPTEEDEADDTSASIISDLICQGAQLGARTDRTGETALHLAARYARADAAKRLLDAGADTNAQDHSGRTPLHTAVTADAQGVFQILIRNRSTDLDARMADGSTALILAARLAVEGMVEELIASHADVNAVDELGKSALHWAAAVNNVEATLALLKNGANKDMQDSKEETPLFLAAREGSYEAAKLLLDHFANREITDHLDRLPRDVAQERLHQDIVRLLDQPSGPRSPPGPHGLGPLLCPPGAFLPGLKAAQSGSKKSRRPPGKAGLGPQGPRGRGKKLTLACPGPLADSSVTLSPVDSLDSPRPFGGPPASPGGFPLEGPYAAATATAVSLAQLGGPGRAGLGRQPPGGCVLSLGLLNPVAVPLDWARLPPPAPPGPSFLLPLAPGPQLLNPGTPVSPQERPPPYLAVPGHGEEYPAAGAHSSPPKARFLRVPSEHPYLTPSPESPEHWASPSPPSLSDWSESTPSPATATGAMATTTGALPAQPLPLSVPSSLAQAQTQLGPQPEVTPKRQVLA
# Sequence of Torsin-1A-interacting protein 2 (Homo sapiens) (Q8NFQ8 whole entry, looked up): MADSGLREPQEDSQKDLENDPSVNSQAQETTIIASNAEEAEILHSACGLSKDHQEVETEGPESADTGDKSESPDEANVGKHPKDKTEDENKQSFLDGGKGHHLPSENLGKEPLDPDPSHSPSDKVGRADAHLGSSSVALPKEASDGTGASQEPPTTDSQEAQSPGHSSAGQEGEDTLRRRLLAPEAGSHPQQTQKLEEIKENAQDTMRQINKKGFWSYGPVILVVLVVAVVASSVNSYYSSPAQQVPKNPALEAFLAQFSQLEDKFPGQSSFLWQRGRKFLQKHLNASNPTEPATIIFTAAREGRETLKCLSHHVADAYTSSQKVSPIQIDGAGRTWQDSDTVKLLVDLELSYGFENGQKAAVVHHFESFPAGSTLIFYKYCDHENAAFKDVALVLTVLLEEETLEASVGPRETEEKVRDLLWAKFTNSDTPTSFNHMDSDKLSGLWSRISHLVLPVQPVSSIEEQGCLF
# Sequence of Pro-neuregulin-1, membrane-bound isoform (Homo sapiens) (Q02297 whole entry, looked up, the tested form may be a part, canonical isoform): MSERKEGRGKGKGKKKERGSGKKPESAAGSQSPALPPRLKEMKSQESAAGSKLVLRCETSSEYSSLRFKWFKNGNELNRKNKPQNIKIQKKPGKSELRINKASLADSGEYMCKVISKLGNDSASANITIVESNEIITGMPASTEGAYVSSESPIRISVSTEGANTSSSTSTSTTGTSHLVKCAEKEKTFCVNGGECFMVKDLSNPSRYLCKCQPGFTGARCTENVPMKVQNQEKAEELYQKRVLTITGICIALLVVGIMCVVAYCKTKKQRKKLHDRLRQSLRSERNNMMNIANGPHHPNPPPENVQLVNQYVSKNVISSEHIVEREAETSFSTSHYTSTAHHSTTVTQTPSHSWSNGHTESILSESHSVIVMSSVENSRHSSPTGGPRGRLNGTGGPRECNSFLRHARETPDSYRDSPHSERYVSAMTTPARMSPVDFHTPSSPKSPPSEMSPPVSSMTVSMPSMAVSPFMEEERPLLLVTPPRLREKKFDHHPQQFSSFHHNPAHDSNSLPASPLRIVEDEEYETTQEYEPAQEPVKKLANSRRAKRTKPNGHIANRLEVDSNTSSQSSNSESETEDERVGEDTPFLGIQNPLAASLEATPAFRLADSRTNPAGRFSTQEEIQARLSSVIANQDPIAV
SMILES,composite z-score [1],composite z-score [2],composite z-score [3],composite z-score [4],composite z-score [5],composite z-score [6],composite z-score [7],z-score [8],composite z-score [9],composite z-score [10],composite z-score [11],z-score [12],z-score [13],z-score [14],composite z-score [15],z-score [16],composite z-score [17],composite z-score [18],composite z-score [19],composite z-score [20]
Cc1ccc(S(=O)(=O)N2[C@@H](c3ccccc3)C(C(=O)O)=C[C@H]2C(C)(C)C)cc1,-0.316,1.81,0.0103,0.611,1.45,1.37,1.23,-1.84 (inactive),0.736,-0.156,1.55,-0.601 (inactive),-0.273 (inactive),-0.802 (inactive),2.88,-0.231 (inactive),0.152,0.126,1.08,0.131
COC(=O)C(CC#Cc1ccc2c(c1)[C@]1(C(=O)N2)[C@H](C(=O)N2CCN(c3ncccn3)CC2)[C@H]2C(=O)O[C@H](c3ccccc3)[C@H](c3ccccc3)N2[C@@H]1c1ccc(O)cc1)C(=O)OC,2.65,0.987,0.374,1.01,1.53,1.44,1.31,1.41 (inactive),2.24,0.102,1.53,1.04 (inactive),1.1 (inactive),0.183 (inactive),3.25,-0.333 (inactive),0.759,1.73,1.01,1.05
COCCOC(=O)N1C(=O)[C@@]2(c3cc(C#CCNC(N)=O)ccc31)[C@H](C(N)=O)[C@H]1C(=O)O[C@H](c3ccccc3)[C@H](c3ccccc3)N1[C@@H]2c1ccc(O)cc1,-0.0585,0.0947,-0.0899,0.29,-0.148,0.0637,0.235,-0.329 (inactive),0.0377,-0.287,0.46,0.898 (inactive),-0.173 (inactive),0.449 (inactive),0.634,1.19 (inactive),0.0362,0.173,-0.564,-0.0828
COC(=O)C1=CC(CCCO)=CC(c2ccc(CN3CCCC3)cc2)N(C)C=C1C(=O)OC (stereo not given),0.114,1.34,0.0755,1.21,1.13,1.93,1.18,0.48 (inactive),0.989,-0.219,0.853,-0.512 (inactive),0.0939 (inactive),-0.19 (inactive),3.4,0.0791 (inactive),0.0723,-0.2,0.276,0.0816
C=CC[C@H](OC(=O)Nc1ccc(SC)cc1)c1ccc(O)c(F)c1,0.57,0.274,-0.102,-0.575,-1.19,0.659,1.07,8.09 (active),-0.512,-0.156,-0.487,-22.7 (active),-19.7 (active),-1.19 (inactive),1.04,0.622 (inactive),-0.106,-0.176,0.223,-0.14
COc1c(C)cc(-c2nc(-c3ccccc3)c3c(c2C)CO[Si]3(C(C)C)C(C)C)cc1C,-0.24,0.428,-0.134,0.146,0.442,-0.0636,-0.104,0.232 (inactive),0.0724,-0.0994,0.114,0.687 (inactive),0.104 (inactive),-0.191 (inactive),0.254,-1.59 (inactive),0.074,0.323,0.566,-0.0068
COC(=O)[C@@]1(Cc2ccccc2)[C@H]2c3cc(C(=O)N(C)C)n(CCF)c3C[C@H]2CN1C(=O)c1ccccc1,1.57,2.12,0.181,0.103,1.31,2.17,0.592,1.52 (inactive),0.974,-0.0296,0.479,0.176 (inactive),1.18 (inactive),0.678 (inactive),2.21,-0.0418 (inactive),0.534,-0.669,0.782,0.21
O=C1NC(=O)C2C1C=CC(C(O)c1ccc(F)cc1)N2Nc1ccc(Cl)cc1Cl (stereo not given),0.848,-0.335,0.103,0.336,0.916,1.8,0.885,-0.068 (inactive),0.0708,-0.374,0.589,-25.3 (active),-7.26 (inactive),-0.0449 (inactive),3.02,-1.3 (inactive),0.096,-0.749,0.14,-0.123
COC(=O)C(CC#Cc1ccc2c(c1)[C@]1(C(=O)N2)[C@H](C(=O)NC[C@H](O)c2ccccc2)[C@H]2C(=O)O[C@H](c3ccccc3)[C@H](c3ccccc3)N2[C@@H]1c1ccc(O)cc1)C(=O)OC,-0.297,0.328,-0.121,-0.199,0.259,0.529,0.773,0.589 (inactive),0.056,-0.131,0.356,0.542 (inactive),0.793 (inactive),0.162 (inactive),0.719,-1.02 (inactive),-0.055,0.264,0.401,-0.0509
CO[C@H]1O[C@H](CO)[C@@H](OC(=O)Nc2ccccc2)[C@@H]2OC(=O)[C@@H](Cc3ccccc3)C/C=C/C[C@H](Cc3ccccc3)C(=O)O[C@@H]12,-0.263,1.24,-0.0737,0.393,-0.0327,0.379,0.324,-0.461 (inactive),0.241,0.176,1.2,0.552 (inactive),-0.0693 (inactive),1.04 (inactive),1.41,0.386 (inactive),0.142,-0.0235,-0.151,-0.0697
CC(C)(C)OC(=O)CC[C@@]1(C(N)=O)N=C(c2ccc(OCCCO)cc2)O[C@@H]1c1ccccc1CN=[N+]=[N-],0.389,0.87,0.153,0.712,1.57,1.28,1.44,4.09 (inactive),1.47,0.452,-0.319,0.689 (inactive),-0.477 (inactive),-0.132 (inactive),2.86,0.035 (inactive),0.669,0.324,0.851,0.756
CN1C(=O)C2C(C1=O)C1C=C(CCCO)C2C(C2CC2)N1C (stereo not given),0.227,-0.144,0.078,0.333,0.196,0.496,0.625,-0.818 (inactive),-0.196,-0.385,0.74,-1.39 (inactive),-0.339 (inactive),-0.517 (inactive),2.52,-0.797 (inactive),-0.0812,-0.21,-0.312,-0.0922
Cc1ccc(S[C@]2(C(=O)NC(C)C)CC(=O)N(Cc3ccccc3)[C@@H]2c2ccc(CO)cc2)cc1,0.466,-0.488,-0.0909,-1,-1.25,1.56,0.57,-2.62 (inactive),-0.604,0.0373,-0.251,-1.58 (inactive),0.433 (inactive),-0.632 (inactive),0.228,1.31 (inactive),-0.0593,-0.371,-0.312,-0.18
CC1(C)OB(/C=C\CC(OC(=O)c2ccncc2)c2ccccc2)OC1(C)C (stereo not given),2.93,0.214,0.0262,-1.4,-1.48,0.852,0.181,1.99 (inactive),-0.0939,-0.0296,-0.477,-1.7 (inactive),-1.3 (inactive),1.99 (inactive),0.962,1.04 (inactive),1.22,-1.92,-1.73,-0.244
OCCCc1cc[n+](Cc2cc3c(cc2Br)OCO3)cc1,0.622,-0.226,-0.116,-0.782,-0.914,1.23,0.583,0.584 (inactive),-0.222,-0.383,0.115,-0.41 (inactive),-0.688 (inactive),-0.213 (inactive),-0.0854,0.0566 (inactive),0.193,-0.617,-0.785,-0.12
CCOC(=O)C1=CCC(c2ccncc2)N(S(=O)(=O)c2ccc(C)cc2)C1 (stereo not given),-0.149,-0.128,-0.0459,1.03,1.32,2.03,1.21,-1.41 (inactive),0.981,-0.0735,1.36,-2.24 (inactive),-2.69 (inactive),8.79 (active),3.84,0.336 (inactive),-0.0585,0.361,1.09,0.0642
COC(=O)[C@@]1(Cc2ccc(F)cc2)[C@H]2c3cc(C(=O)N4CCCC4)n(Cc4ccc(OC(F)(F)F)cc4)c3C[C@H]2CN1C(=O)c1ccccc1,0.262,-0.292,0.0336,0.334,1.08,0.621,0.71,1.45 (inactive),0.401,-0.0074,-1.08,0.646 (inactive),0.693 (inactive),-0.16 (inactive),2.1,-1.01 (inactive),-0.0238,-1.2,-1.23,-0.0472
CC(C)N1C(=O)[C@@]2(Cc3ccccc31)c1ccccc1C(=O)N(Cc1ccccc1C(F)(F)F)[C@H]2c1ccc(CO)cc1,-0.303,0.0613,-0.0775,0.108,0.339,0.39,1.46,-0.641 (inactive),0.086,-0.116,1.31,-0.0493 (inactive),-0.706 (inactive),-1.81 (inactive),2.23,-0.569 (inactive),-0.269,0.841,0.99,0.116
COc1ccc(CCNC(=O)[C@@H]2c3ccccc3C(=O)N(C(C)C)[C@H]2c2ccc(CO)cc2)cc1,1.42,-0.489,-0.142,-0.92,-1.48,0.0203,0.209,-1.15 (inactive),-0.36,-0.379,-0.592,0.342 (inactive),-0.264 (inactive),-0.0884 (inactive),2.05,1.39 (inactive),0.0129,-1.3,-2.01,-0.238
COCCOC(=O)N1C(=O)[C@@]2(c3cc(C#CCNC(N)=O)ccc31)[C@H](c1ccc(O)cc1)N1[C@H](c3ccccc3)[C@H](c3ccccc3)OC(=O)[C@H]1[C@@H]2C(=O)N1CCc2cc(OC)c(OC)cc2C1,0.141,0.0344,0.0525,0.67,1.07,1.06,0.786,0.411 (inactive),0.39,-0.0427,1.29,1.05 (inactive),0.123 (inactive),1.84 (inactive),1.47,-0.732 (inactive),-0.0475,0.978,0.636,-0.0967
